Among the data in PubChem BioAssay (NCI) are growth values, retold here.

The structures appear in SMILES notation. “And” between values parts separate entries of the source, which are not always exact repeats. Equal entries are not always repeated. About 83,000 compounds went through this panel and 20% of them were active in at least one assay; those are over-represented in the sample as a whole.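 48-hour exposure, single concentration, 96-well plates; percent growth endpoint where 0 means no net growth. Active: below 10.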 The source made the active and inactive calls.

The test system of the assay is HL-60(TB) leukemia. The experiment in a line: NCI-60 one-dose screen, 48 h (100 = growth as untreated, 0 = no growth, -100 = all killed). To be noted: 10 µM unless noted.
As to `CCc1c(C)c2cc(-n3c(-c4ccc(OC)cc4)csc3=N)c(O)c(C)c2oc1=O`, the growth was -28.2% (active).

In the case of `CC1(C)OC2C(CO[Si](C)(C)C(C)(C)C)OC(n3c(I)c(C#C[Si](C)(C)C)c(=O)[nH]c3=O)C2O1` (centres undefined), the growth was 69.5% (inactive).

For the molecule `O=C1c2c(c3c4ccccc4[nH]c3c3ccc4ccccc4c23)C(=O)N1CCN1CCCCC1`, the growth was 9.19% (active).

As for `CCCCCCCCCCCCCCCCCCOc1ccccc1CC(=O)OCCC[N+](C)(C)C`, the growth is 9.1% (active).

For `Cc1cc2c(c(=O)o1)C(c1ccc(OC(=O)N3CCOCC3)cc1)C(C#N)=C(N)O2` (centres undefined), the growth is 104% (inactive).

As for `COc1ccccc1-n1cnc(N)c1C(=O)c1cc(OC)c(OC)c(OC)c1`, the growth was 10.9% (inactive).

`COc1cccc2cc(-c3cc4ccccc4[nH]3)c(=NC(=O)c3ccc(Cl)cc3)oc12`: the growth is 72.1% (inactive).

Turning to `CC(C)(C)[Si](C)(C)O[C@H]1C(=O)C=CN2CC=C[C@@H]12`, the growth was 89.5% [100 µM] (inactive).

As to `C[C@H](NC(=O)[C@@H](C)N)[C@H](Oc1ccc2c(cnn2-c2ccc(F)cc2)c1)c1ccc2c(c1)OCCO2`, the growth was 25.8% (inactive).

As to `N=C(N)N1CCc2ccccc2C1`, the growth was 93.6% (inactive) and 109% (inactive).

`COc1ccc(C2C3=C(COC3=O)N(CCO)c3cc4c(cc32)OCCO4)cc1` (centres undefined): the growth is 82.1% (inactive).

For the molecule `O=c1ccn(-c2ncnc3nc[nH]c23)cc1`, the growth is 92.7% (inactive).

Turning to `CC(C)n1cnc2c(Nc3cccc(Cl)c3)nc(N[C@H]3CCCC[C@@H]3N)nc21`, the growth was 25.1% (inactive).

On to `CCCC1=NNC(=O)C1`, for which the growth is 95.6% (inactive).

Regarding `O=[N+]([O-])c1ccc(N2CCN(Cc3ccccc3)CC2)c2c1no[n+]2[O-]`, the growth was -33.2% (active).

`Cc1cc(-c2ccc(NS(=O)(=O)c3ccccc3)c(C)c2)ccc1NS(=O)(=O)c1ccccc1`: the growth is 74.5% (inactive) and 97.3% (inactive).

As to `c1ccc(Nc2ccc(Nc3nc(-c4ccccc4)nc4ccccc34)cc2)cc1`, the growth is 87.1% (inactive).

In the case of `CCn1c(Sc2nnc(NC(=O)CCN3CCCC3)s2)nc2c1c(=O)n(C)c(=O)n2C`, the growth is 104% (inactive).

In the case of `Clc1ccc(CNc2c3ccccc3nc3ccccc23)cc1`, the growth was 44.7% (inactive).

For `C=CCN=c1sc2c(n1NC(=O)c1cc3ccc1CCc1ccc(cc1)CC3)C(=O)c1ccccc1C2=O`, the growth was -20.1% (active).

Turning to `Oc1cccc(Nc2nccc(-c3ccc4ccccc4c3)n2)c1`, the growth is 0.229% (active).

Turning to `N#Cc1c(NC(=O)c2ccco2)[n+]([O-])c2ccccc2[n+]1[O-]`, the growth is 81.4% (inactive).

`CNNc1ncnc2c1cnn2-c1ccc(S(N)(=O)=O)cc1`: the growth was 83.5% (inactive).

With `O=C(Cn1cc(CN2C(=O)c3ccccc3S2(=O)=O)nn1)Nc1nc2ccccc2s1`, the growth was 113% (inactive).

As for `CCOC(=O)C(C#N)=C1CCN(C)CC1`, the growth was 113% (inactive).

With `CCN(CC)CC(O)CNc1c2ccc([N+](=O)[O-])cc2nc2cc(OC)c(OC)cc12` (centres undefined), the growth is -17.5% (active).

Turning to `Cc1[nH]nc2c(=S)[nH]c(=O)[nH]c12`, the growth is 89.2% (inactive).

Turning to `COC(=O)C(CSC(c1ccccc1)(c1ccccc1)c1ccccc1)NC(=O)C(CC(N)=O)NC(=O)OCc1ccccc1` (centres undefined), the growth was -7.75% (active).

Turning to `N#CCN1C(=O)C2C3=C(CCCC3)SC2N=C1CN1CCCC1` (centres undefined), the growth was 66.3% (inactive).
